Structures are written as SMILES.

The experiment deals with Trypanosoma cruzi. Put plainly: Trypanosoma cruzi phosphomannomutase and mannose-1-phosphate guanylyltransferase assay. In kind it is functional. Set-up: scale not given: direction of the effect not stated beside the values. The conditions noted are these: 10 µM.
Turning to `CC(=O)N1CCCC1c1nccc(C)n1` (centres undefined), the Percent Effect was -0.984%. The result for `CN(Cc1nccn1CC(F)(F)F)C(=O)c1cccc(C#N)c1` reads -3.21%.

As for `COc1ccc(-c2noc(CNC(C)Cn3cccn3)n2)c(OC)c1` (centres undefined), the Percent Effect came to 2.15%. Regarding `NCC(=O)N1CCCC(c2cncc(Nc3ncccn3)n2)C1` (centres undefined), the Percent Effect is -2.57%. The result for `O=C(Cc1ccccc1)N1CCC2(CC(=O)N(c3ccsc3)C2)C1` (centres undefined) reads 3.52%. The result for `CCCSCC(=O)NS(=O)(=O)c1ccc2c(c1)OCCO2` reads 1.5%. The result for `O=C(NC1CC1)[C@H]1C[C@@H]2CCN(CCc3ccccc3)C[C@H]2O1` reads -7.28%; that for `OC1CCCN(Cc2c(-c3ccco3)[nH]c3ncccc23)C1` (centres undefined), 2.17%; that for `Cn1cccc1C1CCCN1C(=O)NCCCn1cccn1` (centres undefined), -0.0974%. For `O=C(NC1(c2nnn(CCO)n2)CCCC1)c1ccccc1`, the Percent Effect was 3.41%. The result for `O=C(Cc1ccccc1)N1CCC2(CC(=O)N(c3cccc(F)c3)C2)C1` (centres undefined) reads -1.86%; that for `c1cncc(C2COC3(CCN(CC4CC4)CC3)C2)c1` (centres undefined), -1.17%. For `Cc1nc(C2CCCN(C(=O)c3ccc(OCC4CC4)cc3)C2)no1` (centres undefined), the Percent Effect was found to be 10.9%.

With `Cc1ncsc1C(=O)NC1CCN(CCC(N)=O)CC1`, the Percent Effect was -2.62%. The result for `CCn1cc(N)c(C(=O)NCc2cnn(C)c2)n1` reads -1.48%; that for `O=C(NCCNc1ccc(C(F)(F)F)cn1)c1ccc(Br)cc1F`, -5.39%; that for `CCc1ccc(C(=O)N2CCCC(c3noc(CC)n3)C2)o1` (centres undefined), 3.04%. Take `CN(c1ccc(C(=O)NCCCN2CCOCC2)c(Cl)c1)S(C)(=O)=O`: the Percent Effect is 4.23%. The result for `CCN1CCCC1CN(CCN(C)C)S(=O)(=O)c1ccc(C#N)cc1` (centres undefined) reads 4.5%; that for `CN(C)C(C)(C)CNC(=O)C(C)(C)c1ccccc1F`, -4.18%; that for `Cc1cccc(CCC(=O)N2CCOCC2c2c(C)n[nH]c2C)c1` (centres undefined), -3.33%. The result for `COc1ccc(NC(=O)c2ccc[nH]2)c(N2CCN(C(C)=O)CC2)n1` reads 0.781%; that for `CS(=O)(=O)NCC1CCCN(C(=O)Nc2ccccc2Cl)C1` (centres undefined), 1.66%. The result for `O=c1cc2c(nn1CN1CCOCC1)CCC2` reads -0.786%; that for `CN(C)C(CNC(=O)c1cccc(-n2cnnn2)c1)c1ccccc1Cl` (centres undefined), -7.64%. As to `COc1cccc2c1ccn2CCNC(=O)C(C)C`, the Percent Effect stood at 0.393%. For the molecule `CCc1ncncc1C(=O)N1CCCN(Cc2ccc(C)cc2)CC1`, the Percent Effect was -6.44%. Take `CC(NC1(CNC(=O)C(C)(C)C#N)CCOCC1)c1ccccc1` (centres undefined): the Percent Effect is -3.03%. The result for `COc1ccc(CN2C[C@@H]3OCCN(CC4CCCO4)[C@@H]3C2)cc1` (some centres undefined) reads 6.16%. The result for `Cc1cc(C)c(CNC(=O)N2CCN(c3cnccn3)CC2)c(=O)[nH]1` reads 6.96%. The result for `Cc1nc(CN(Cc2cccs2)C2CCS(=O)(=O)C2)oc1C` (centres undefined) reads -3.27%; that for `CCOc1ccc(S(=O)(=O)NC(=O)CCC2CCCO2)cc1` (centres undefined), 0.283%; that for `CC(C)NC(=O)N1CC[C@@H]2CN(Cc3ccccc3)S(=O)(=O)[C@@H]2CC1`, -6.16%. In the case of `CN(Cc1ccc(F)cc1)C(=O)CN1CCCC(Cn2cncn2)C1` (centres undefined), the Percent Effect worked out at 3.49%.

`CNS(=O)(=O)c1ccc(C(=O)N2CCCC(n3cccn3)C2)cc1` (centres undefined): the Percent Effect was 4.89%. The result for `Cc1ccc(F)c(-n2nnc(C(=O)O)c2-c2ccncc2)c1` reads -3.8%; that for `CN(C)c1ccc(C(=O)NCC2(O)CCOCC2)cc1`, 3.48%. The result for `CNS(=O)(=O)CCCN1CCCC1c1cc(C)on1` (centres undefined) reads -3.68%; that for `CCN1CC2(CC1=O)CN(Cc1cccs1)CCN(C(=O)C(C)C)C2` (centres undefined), -2.73%.
